Bioassay records deposited in PubChem by several laboratories.
PLK1 PBD inh: Plk1 polo box domain binding inhibitors, primary screen, biochemical, fluorescence polarization | Serine/threonine-protein kinase PLK1 (Homo sapiens), P53350 | Plk1 PBD phosphopeptide binding | inhibition, %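 (tested at about 20 µM)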 | hit rate 0.13% among 97,000; in the data active = inhibition above about 34%, passing the limit was not always enough
CYP2C19 inhib: blockers of cytochrome P450 2C19 activity – biochemical, luminescence, ADME assay, primary screen; CYP2C19 Supersomes, luciferin-H EGE luminescence, 30 min; inhibition, % at 5 µM; hit rate 21% among 96,000;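 active = CYP2C19 inhibition above a set limit at 5 µM in the primary screen, cut at about 50% in these data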;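 also: plate controls were negative control wells for no effect and 2.5 mM tranylcypromine positive control for full effect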
Target sequence (P33261 whole entry, looked up): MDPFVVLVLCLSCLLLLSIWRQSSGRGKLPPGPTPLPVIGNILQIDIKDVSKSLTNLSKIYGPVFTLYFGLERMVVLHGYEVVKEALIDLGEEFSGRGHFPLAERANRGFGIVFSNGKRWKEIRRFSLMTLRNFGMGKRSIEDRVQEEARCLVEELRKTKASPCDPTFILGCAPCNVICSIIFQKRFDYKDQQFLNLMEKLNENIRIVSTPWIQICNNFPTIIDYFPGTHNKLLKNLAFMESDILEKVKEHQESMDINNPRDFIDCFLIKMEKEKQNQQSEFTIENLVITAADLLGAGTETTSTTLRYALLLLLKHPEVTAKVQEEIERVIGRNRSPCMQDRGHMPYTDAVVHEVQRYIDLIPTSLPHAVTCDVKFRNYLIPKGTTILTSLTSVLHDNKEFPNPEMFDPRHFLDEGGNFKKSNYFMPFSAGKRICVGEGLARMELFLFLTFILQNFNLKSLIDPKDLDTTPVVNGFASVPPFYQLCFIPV
CYP2C9 activ: human CYP2C9 activators, primary screen, biochemical, luminescence. AID 1024, 2008. hit rate 1.4% among 96,000. Cytochrome P450 2C9 (Homo sapiens), P11712. activation factor at 5 µM. recombinant CYP2C9, luciferin-H conversion; active compounds read high; factor 1 = untreated enzyme, 0 = blocked;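 active = activation factor of 2 or more for CYP2C9 at a 5 µM dose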;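 also: 0 = sulfaphenazole-blocked wells and 1 = vehicle-only wells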
PLK1 inh: human PLK1 kinase inhibitors, primary screen, biochemical, TR-FRET; Serine/threonine-protein kinase PLK1 (Homo sapiens), P53350; recombinant PLK1 kinase, TR-FRET peptide phosphorylation; inhibition, % at 10 µM; hit rate 0.53% among 97,000;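 active = inhibition of 50% or more in the single-concentration screen; inactive = inhibition below 50%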;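 also: 0% = DMSO max control and 100% = H-89 dihydrochloride min control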
CYP2C19 activ: human CYP2C19 activators, primary screen, biochemical, luminescence. Cytochrome P450 2C19 (Homo sapiens), P33261. recombinant CYP2C19, luciferin-H EGE luminescence; active compounds read high; 0 = fully inhibited enzyme, 1 = untreated enzyme. activation factor at 5 µM. 96,000 tested, under 10 active;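 active = activation factor of at least 2 at 5 µM in the primary screen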;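 also: 0 = wells with 2.5 mM tranylcypromine and 1 = vehicle-only wells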
CYP2C9 inhib: blockers of cytochrome P450 2C9 activity – biochemical, luminescence, ADME assay, primary screen | CYP2C9 Supersomes, luciferin-H conversion | inhibition, % at 5 µM | hit rate 20% among 96,000 | AID 777, 2007;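 active = blocking of liver enzyme CYP2C9 beyond about 50% at 5 µM, limit read from the data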
* = called active by the depositor. Rows were chosen to be rich in hits. Some 28% of all compounds tested hit in one or more screens of this group.

Results for CC(C)C(NS(=O)(=O)c1cccs1)C(=O)N1CCc2ccccc2C1 (stereo not given) ?
PLK1 PBD inh: 3; CYP2C19 inhib: 79*; CYP2C9 activ: 0.6; PLK1 inh: -7; CYP2C19 activ: 0.2; CYP2C9 inhib: 43

How did O=C(NCCCO)C12CC3CC(CC(C3)C1)C2 do in these assays?
PLK1 PBD inh: 14; PLK1 inh: -12

How did CC(C(=O)Nc1nc2ccccc2[nH]1)N1C(=O)C2CC=CCC2C1=O (stereo not given) do in these assays?
PLK1 PBD inh: -10; CYP2C19 inhib: 14; CYP2C9 activ: 0.7; PLK1 inh: -13; CYP2C19 activ: 0.9; CYP2C9 inhib: 34

How did Cc1ccc(S(=O)(=O)N(CC(=O)NCc2ccncc2)C2CCCCC2)cc1 do in these assays?
CYP2C19 inhib: 99*; CYP2C9 activ: 0.1; CYP2C19 activ: 0; CYP2C9 inhib: 93*

Results for CCOc1ccc(NC(=O)CSc2nnc(C)n2Cc2ccccc2)cc1 ?
PLK1 PBD inh: 7; PLK1 inh: -10

How did COC(=O)C1C(=O)c2c([nH]c(C(=O)OCC3CCCO3)c2C)CC1C (stereo not given) do in these assays?
CYP2C19 inhib: 12; CYP2C9 activ: 0.5; CYP2C19 activ: 0.9; CYP2C9 inhib: 54*

What do the screens show for `CC(C)CCn1c(SCC(N)=O)nc2c1c(=O)n(C)c(=O)n2C`?
PLK1 PBD inh: -6; CYP2C19 inhib: -14; CYP2C9 activ: 1; PLK1 inh: -7; CYP2C19 activ: 1.1; CYP2C9 inhib: -2

How did COc1cc(-c2nn3c(-c4ccccc4)nnc3s2)cc(OC)c1OC do in these assays?
PLK1 PBD inh: -16; CYP2C19 inhib: 74*; CYP2C9 activ: 0.3; PLK1 inh: -16; CYP2C19 activ: 0.3; CYP2C9 inhib: 72*

How did CC1CCN(S(=O)(=O)c2ccc3ccccc3c2)CC1 do in these assays?
PLK1 PBD inh: 11; CYP2C19 inhib: 83*; CYP2C9 activ: 2.7*; PLK1 inh: -5; CYP2C19 activ: 0.2; CYP2C9 inhib: -167

How did CC(C)CCNC(=O)c1cccc(C(=O)NCCC(C)C)c1 do in these assays?
PLK1 PBD inh: 1; CYP2C19 inhib: 8; CYP2C9 activ: 0.6; PLK1 inh: -10; CYP2C19 activ: 0.9; CYP2C9 inhib: 37

Results for COc1ccccc1NC(=O)CCCC(=O)OCC(F)(F)C(F)F ?
PLK1 PBD inh: 1; CYP2C19 inhib: 87*; CYP2C9 activ: 2.8*; PLK1 inh: -6; CYP2C19 activ: 0.1; CYP2C9 inhib: -182

How did CCN(CC)S(=O)(=O)c1ccc(C(=O)OC2CCCCC2CN(C)C)cc1 (stereo not given) do in these assays?
PLK1 PBD inh: 19; CYP2C19 inhib: 8; CYP2C9 activ: 0.5; PLK1 inh: -9; CYP2C19 activ: 0.9; CYP2C9 inhib: 50*

How did COC(=O)c1cc(NS(=O)(=O)c2ccc(N3CCCCC3)c([N+](=O)[O-])c2)cc(C(=O)OC)c1 do in these assays?
PLK1 PBD inh: -1; CYP2C19 inhib: 10; CYP2C9 activ: 0.8; PLK1 inh: -9; CYP2C19 activ: 0.9; CYP2C9 inhib: 22

How did CCCOc1ccc(C(C)=O)cc1CC(C(=O)OCC)C(=O)OCC do in these assays?
PLK1 PBD inh: -11; CYP2C19 inhib: 32; CYP2C9 activ: 0.6; PLK1 inh: -24; CYP2C19 activ: 0.7; CYP2C9 inhib: 38

How did CN(C)CCCNC(=O)CC(c1ccccc1)c1ccccc1O (stereo not given) do in these assays?
PLK1 PBD inh: -14; CYP2C19 inhib: -18; CYP2C9 activ: 1.2; PLK1 inh: -11; CYP2C19 activ: 1.2; CYP2C9 inhib: -17

How did CC(C)c1nccn1S(=O)(=O)c1cc(Cl)ccc1Cl do in these assays?
PLK1 PBD inh: 4; CYP2C19 inhib: 41; CYP2C9 activ: 1.1; PLK1 inh: -3; CYP2C19 activ: 0.6; CYP2C9 inhib: -9

How did Cc1cccc(NC(=O)C2CCCN(S(=O)(=O)c3cccc4cccnc34)C2)c1 (stereo not given) do in these assays?
PLK1 PBD inh: 9; CYP2C19 inhib: 81*; CYP2C9 activ: 1.1; PLK1 inh: -13; CYP2C19 activ: 0.2; CYP2C9 inhib: -11

What do the screens show for `O=CN1CCN(C(=O)c2ccccc2F)CC1`?
PLK1 PBD inh: 3; CYP2C19 inhib: 0; CYP2C9 activ: 1.2; PLK1 inh: -6; CYP2C19 activ: 1; CYP2C9 inhib: -19

How did COc1ccc2c(-c3ccccc3)cc3nnnn3c2c1 do in these assays?
PLK1 PBD inh: 13; CYP2C19 inhib: 42; CYP2C9 activ: 0.6; PLK1 inh: 6; CYP2C19 activ: 0.6; CYP2C9 inhib: 39

How did CCOC(=O)C1C(=O)NC(C)C1c1ccccc1 (stereo not given) do in these assays?
PLK1 PBD inh: -7; CYP2C19 inhib: -22; CYP2C9 activ: 1.1; PLK1 inh: -13; CYP2C19 activ: 1.2; CYP2C9 inhib: -8

What do the screens show for `Oc1cccc(-c2nc3c4c(ncn3n2)-c2ccccc2CC42CCCC2)c1`?
PLK1 PBD inh: 8; CYP2C19 inhib: -2; CYP2C9 activ: 0.8; PLK1 inh: 5; CYP2C19 activ: 1; CYP2C9 inhib: 23

What do the screens show for `Cn1c(NCc2ccccc2O)nc2ccccc21`?
CYP2C19 inhib: 64*; CYP2C9 activ: 1; CYP2C19 activ: 0.4; CYP2C9 inhib: -1

Results for CC1(C(=O)NC2CCCCCCC2)CCC(=O)N1Cc1cccnc1 (stereo not given) ?
PLK1 PBD inh: -1; CYP2C19 inhib: 14; CYP2C9 activ: 0.8; PLK1 inh: -11; CYP2C19 activ: 0.9; CYP2C9 inhib: 16

Results for O=C(Nc1nc(-c2ccc(S(=O)(=O)N3CCCCCC3)cc2)cs1)c1ccccc1 ?
PLK1 PBD inh: 2; CYP2C19 inhib: 24; CYP2C9 activ: 0.3; PLK1 inh: -12; CYP2C19 activ: 0.8; CYP2C9 inhib: 72*

Results for CC(CCc1ccccc1)NC(=O)c1ccc(C(=O)NC(C)CCc2ccccc2)cc1 (stereo not given) ?
PLK1 PBD inh: 7; CYP2C19 inhib: 10; CYP2C9 activ: 0.8; PLK1 inh: -4; CYP2C19 activ: 0.9; CYP2C9 inhib: 16

Results for CCCCOc1ccc(N2C(=O)CC(NCCc3ccc(S(N)(=O)=O)cc3)C2=O)cc1 (stereo not given) ?
PLK1 PBD inh: -24; CYP2C19 inhib: -1; CYP2C9 activ: 0.6; PLK1 inh: 0; CYP2C19 activ: 1; CYP2C9 inhib: 45

What do the screens show for `COC(=O)C1=C(C)NC(C)=C(C(=O)OC)C1c1ccc2ccccc2n1`?
PLK1 PBD inh: 9; CYP2C19 inhib: 77*; CYP2C9 activ: 0.5; PLK1 inh: -2; CYP2C19 activ: 0.2; CYP2C9 inhib: 50*
